Assay outcomes as filed in PubChem.
This is one part of a sample in which hits are shown more often than they occur.
CBX7 inh: blocks human CBX7 binding to H3K27me3 peptide; actives 1.1% (n = 66,000); O95931; AID 1224903; normalised signal (fraction of DMSO) (concentration not given with the values); AlphaScreen His6-CBX7 / biotin-H3K27me3 peptide binding; active compounds read low; in the data active means normalised signal below about 0.5
Target sequence (O95931 whole entry, looked up): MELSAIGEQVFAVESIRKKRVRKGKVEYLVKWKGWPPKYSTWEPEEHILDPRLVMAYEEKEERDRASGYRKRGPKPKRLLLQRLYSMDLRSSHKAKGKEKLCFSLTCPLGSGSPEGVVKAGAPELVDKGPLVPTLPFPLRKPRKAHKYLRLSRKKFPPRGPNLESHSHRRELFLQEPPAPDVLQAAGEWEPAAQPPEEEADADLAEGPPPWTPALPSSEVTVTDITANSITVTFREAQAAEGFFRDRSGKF
* = called active by the depositor.

SMILES	CBX7 inh
Cc1ccc(Nc2nnc(-c3ccc(C)c(S(=O)(=O)NC(C)(C)C)c3)c3ccccc23)cc1	0.93
Cc1cc(C)cc(N(CC(=O)Nc2ccccc2F)S(=O)(=O)c2c(C)noc2C)c1	0.85
COc1ccccc1Nc1cc(C)nc2c(OC)cccc12	0.77
CCOC(=O)N1CCN(C(=O)C2CCN(C(=O)c3cc4sccc4n3CC)CC2)CC1	0.92
CCN(CCCNC(=O)c1cc(-c2ccncc2)nc2ccccc12)c1ccccc1	0.31*
O=C(O)C(NS(=O)(=O)c1cccc2cccnc12)c1ccccc1 (stereo not drawn)	1
Cc1ccc(Cl)cc1N1CCN(C(=O)CCCn2c(=O)[nH]c3ccsc3c2=O)CC1	1.2
Cc1ccc(-n2ncc3c(NCc4cccnc4)ncnc32)c(C)c1	1
COc1ccc(-c2nnc(NC(=O)c3ccc(OC)c(OC)c3)o2)cc1	0.086*
CCC1CCCCN1S(=O)(=O)c1ccc(C(=O)Nc2nnc(-c3ccc(Cl)s3)o2)cc1 (stereo not drawn)	0.38*
CCOc1ccc(NC(=O)CSc2nc3nc(C)c(Cc4cccc(C)c4)c(C)n3n2)cc1	1
Cc1ccnc(NC(=O)C(Cc2ccccc2)NS(=O)(=O)c2ccc3c(c2)CCC(=O)N3)c1 (stereo not drawn)	1
COc1ccc(CNc2ccc3c(c2)ncn3C(C)(C)C)cc1	0.55
N#Cc1nc(COc2ccccc2Cl)oc1NCCCn1ccnc1	0*
O=C(c1ccc2c(c1)N(Cc1ccccc1)CCS2)N1CCN(c2ccccn2)CC1	0.62
CCCCCCNC(=O)c1c[nH]c2ccc(S(=O)(=O)N3CCc4ccccc4C3)cc2c1=O	1.1
Cc1ccc(S(=O)(=O)N2CCC(C(=O)NCc3ccc(F)cc3)CC2)cc1	1.1
CC(C)c1ccc(CNc2ccc3oc(-c4ccccc4)nc3c2)cc1	1.4
CCc1cc2c(C)cc(=O)oc2c(CN2CCCCCC2)c1O	0.96
Cc1ccc(CSc2nc3ccncc3n2Cc2nc(-c3ccccc3F)oc2C)cc1	0.91
Oc1ccc(Nc2nc(-c3ccc(Cl)cc3)cs2)cc1	0.44*
CCCc1cc(C(=O)Nc2cc(Cl)ccc2OC)no1	1.2
COc1ccccc1C(=O)NCCc1c(C)[nH]c2ccc(OC(F)(F)F)cc12	0.64
CCn1cnc2cc(NCc3ccc(C)cc3)ccc21	0.52
COc1ccc(-c2nc(CN3CCC(C(=O)NCc4cccs4)CC3)c(C)o2)cc1	1
SMILES	CBX7 inh
Cc1ccc(C(=O)CSc2n[nH]c(-c3ccncc3)n2)cc1	0.71
COc1ccc(-c2cn(-c3ccc(F)cc3)c(SCC(=O)Nc3cc(F)ccc3F)n2)cc1OC	0.88
CCCN(CCC)S(=O)(=O)c1ccc(C(=O)Nc2nnc(C)o2)cc1	0.083*
Cc1cc(NC(=O)Nc2ccc3c(c2)N(C)C(=O)CS3)ccc1Br	1
COc1ccc(CN(C)CCc2ccccn2)cc1OCc1ccccc1	0.72
COc1cc(-c2nc(-c3ccc(C)c(C)c3)c(-c3ccc(C)c(C)c3)[nH]2)cc(OC)c1O	0.49*
O=C(NCc1ccc2c(c1)OCO2)C1CCN(c2nnc(-n3cccc3)s2)CC1	1
Cc1nnc(NC(=O)CSc2nnc(CNC(=O)COc3ccc(Cl)cc3)o2)s1	0.85
CCOc1ccccc1NC(=O)CN1CC(c2ccccc2)CC1=O (stereo not drawn)	0.97
COc1ccc(-n2nnc3c(=O)n(CC(=O)Nc4cccc(OC)c4)cnc32)cc1	0.93
O=S(=O)(c1ccccc1)c1nc(-c2ccc(Br)cc2)oc1N1CCOCC1	1
CCCn1cnc2cc(NCc3ccccc3OCC)ccc21	0.91
Oc1c(C(Nc2ccccc2)c2ccccc2)ccc2cccnc12 (stereo not drawn)	0.24*
CC(=O)Nc1ccc(NC(=O)CCc2c(C)nc3ncnn3c2C)cc1	1.1
COc1ccc(NC(=O)CCn2ccnc2C)cc1Cl	0.98
COc1ccc(Nc2nc(-c3ccccc3F)nc3ccccc23)c(OC)c1	1.4
CNC(=O)CCCN1C(=O)CSc2ncccc21	1.2
Cc1ccc(CCN2C(=O)Cn3cccc3C2C(=O)NC2CCC(C)CC2)cc1 (stereo not drawn)	1
NC(=O)N1CCC(=O)Nc2ccccc21	0.93
CC1CCN(Cc2cc(Cn3ccnc3)c3cccnc3c2O)CC1	0.0061*
Cc1cc(NC(=O)CC2Nc3ccccc3NC2=O)no1 (stereo not drawn)	1.1
COc1ccc(CNC(=O)c2c(-c3ccncc3)csc2-n2cccc2)cc1	0.77
CCOc1ccc(-c2nc(CSCC(=O)NCCc3ccc(Cl)cc3)c(C)o2)cc1	0.78
O=C1N2CCOc3ccc(Cl)cc3C2(c2ccccc2)C(=O)N1S(=O)(=O)c1ccccc1 (stereo not drawn)	0.91
Cc1c(C(=O)Nc2cccc(Cl)c2)oc2ccc(S(=O)(=O)N3CCCCC3)cc12	1
SMILES	CBX7 inh
O=C(NCCCc1ccccc1)C1CCN(c2ccc(N3CCOCC3)nn2)CC1	0.94
Cc1ccc(NC(=O)C2(N(C)C(=O)Cc3nc(N)n[nH]3)CCCCC2)cc1	0.79
Cc1ccccc1-c1nc(CS(=O)(=O)CC(=O)N2CCN(Cc3ccccc3)CC2)c(C)o1	0.69
COc1ccccc1Nc1cc(C(F)(F)F)nc2c(OC)ccc(OC)c12	0.2*
COc1cc(-c2nc(-c3ccc(C)c(C)c3)c(-c3ccccc3)[nH]2)cc2c1OCO2	0.7
COc1cccc(CNC(=O)c2cc(Sc3ccc(C)cc3)nc3ccccc23)c1	1.3
Cc1ccc2c(c1)N(CCCC(=O)N1CCOCC1)C(=O)CO2	1
CC(CCc1ccccc1)NC(=O)CC1Oc2ccccc2NC1=O (stereo not drawn)	0.99
COc1ccc(Cl)cc1NC(=O)Nc1cccs1	1
CCOC(=O)c1c(C)n(C)c2ccc(OCC(O)CNc3ccccc3)cc12 (stereo not drawn)	1
Cc1ccc(NCC(O)Cn2c3c(c4cc(C)ccc42)CCCC3)cc1 (stereo not drawn)	0.6
Oc1ccc(-c2nc(-c3ccc(F)cc3)c(-c3ccc(F)cc3)[nH]2)cc1	1.2
CCN(C(=O)c1cn(CC(C)C)c(=O)c2cc(OC)c(OC)cc12)c1ccccc1F	1
Cc1c(NC(=O)c2ccc(F)cc2)cccc1-c1nc2ncccc2o1	1.2
COc1ccc(OCCCCCCc2c(C)n[nH]c2C)cc1	0.43*
Cc1ccc(C(=O)Nc2ccc(-c3nc4ccc(C)cc4s3)cc2)cc1	1.2
COc1ccc(OCC(O)CN2CCCCCC2)cc1 (stereo not drawn)	0.74
COc1ccc(-n2c(Cc3cc(=O)[nH]c(=O)[nH]3)nnc2SCC(=O)Nc2ccccc2C)cc1	0.84
CC(=O)Nc1ccc(Nc2nc(-c3ccccn3)cs2)cc1	0.061*
COc1cc(OC)cc(OCC(O)Cn2cnc3cc(C)c(C)cc32)c1 (stereo not drawn)	0.52
O=C(CN1C(=O)COc2ccc(S(=O)(=O)N3CCCCCC3)cc21)NCc1ccccn1	0.91
CCc1nnc(NC(=O)c2ccc(S(=O)(=O)N3CCCCC3CC)cc2)o1 (stereo not drawn)	0.59
COCCCNC(=O)c1ccc2c(c1)nc(C)n2-c1ccc(OC)cc1	1.1
OC1(c2ccc3c(c2)c2c4n3CCN(Cc3ccccc3)C4CCC2)CCCC1 (stereo not drawn)	0.37*
COC(=O)c1cc2sc(Cl)cc2n1CC(=O)N(C)c1ccccc1	1
COc1cccc(N2CCN(C(=O)c3ccc(Cn4c(=O)[nH]c5ccccc5c4=O)cc3)CC2)c1	0.66
Cc1ccc(-c2[nH]c(-c3c[nH]c4ccccc34)nc2-c2ccccc2)cc1	0.38*
Cc1ccc(OCCN2CCN(c3ncnc4scc(-c5ccccc5)c34)CC2)cc1	0.92
